This is part of a sample that, as a whole, favours compounds with a hit. Of some 83,000 tested, about 20% had one in any assay.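 Cells were grown in 96-well plates and exposed to the test compound at a single concentration for 48 hours; results are reported as percent growth, with values below 10 considered active.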 Unmarked numbers belong to inactive results. The source made the active and inactive calls.
Test system: EKVX NSCLC
Assay: NCI-60 one-dose screen, 48 h (100 = growth as untreated, 0 = no growth, -100 = all killed)
Conditions: 10 µM unless noted
Procedure: Growth inhibition of the EKVX human Non-Small Cell Lung tumor cell line is measured as a screen for anti-cancer activity. Cells are grown in 96 well plates and exposed to the test compound for 48 hours. Compounds are tested at a single concentration, which is 10^-5 M for most compounds. The reported endpoint is percent growth (GI% or GIPRCNT), where numbers from 0 - 100% represent growth inhibition, and numbers from -100% - 0 represent cell death. For example, a value of 40 represents 60% growth inhibition. A value of 0 means no net growth occurred over the course of the experiment. A value of -40 indicates 40% of cells at the beginning of the experiment died by the end of the experiment. A value of -100 means all cells are dead at the end of the experiment.
NCI-60 Human Tumor Cell Lines Screen was performed using the standard one-dose NCI protocol, which is described in more detail at https://dtp.cancer.gov/discovery_development/nci-60/default.htm.
Compounds with GIPRCNT values below 10 were considered active. Activity score was based on GIPRCNT using the following formula: […]
Score is 0 for GIPRCNT values of 100 or above, 50 for GIPRCNT values of 0, and 100 for GIPRCNT values of -100.

SMILES	growth
COc1ccc(-c2nc(SCC(=O)Nc3ccc(C(=O)/C=C/c4ccc(Cl)cc4)cc3)[nH]c(=O)c2C#N)cc1	95.7%
O=C(N=Nc1c(O)[nH]c2ccc(Br)cc12)c1cc(-c2ccccc2)on1	91.3%
COc1cccc(-c2nc3sccn3c2-c2ccnc(NCCCNS(=O)(=O)c3cccc(Cl)c3)c2)c1	40.6%
OCc1ccc(N2CCc3cccc(F)c3C2)cc1Cl	104% [0.1 µM]
O=C1CSC(=S)N1CCc1ccc(O)cc1	97.8%
N#Cc1c(-c2ccc(Cl)cc2)nc(N/N=C/c2cccc(Br)c2)nc1N1CCOCC1	68.7%
Nc1nc2ncc(CCNc3ccc(C(=O)O)cc3)nc2c(=O)[nH]1	120%
COc1ccc(C2C(C#N)=C(N)Oc3n[nH]c(-c4cccs4)c32)cc1I (stereo not given)	96%
CCNC(=O)Oc1ccc(/C(=C(\C)c2ccc(Cl)cc2)c2ccc(OCCN(CC)CC)cc2)cc1	60.1%
COc1ccc2c(c1)C(=O)/C(=C/c1ccccn1)CC2	92.5%
COc1ccc(C2Nc3c(c(C(C)(C)C)nn3-c3ccccc3)C(=O)CS2)cc1 (stereo not given)	93.9%
OCC(O)c1nc2ccc3[nH]ncc3c2c2c1CCCC2 (stereo not given)	5.55% (active)
COc1ccc(-c2nc3ccc(-c4nc5ccc(N6CCN(C)CC6)cc5[nH]4)cc3[nH]2)cc1OC	85.4%
CC(C)(O)c1cn(CCCCN2C(=O)C(=O)c3ccccc32)nn1	93.7%
CCOC(=O)c1sc2nc(-c3cccc(O)c3)nc(N3CCOCC3)c2c1C	36.1%
O=C(O)c1ccc(N=CC(=O)c2ccc(-c3ccccc3)cc2)cc1	99.3%
COc1ccc(-c2cc(=O)c3c(OC)c4ccoc4cc3o2)cc1	86.3%
CCOC(=O)c1c(C)oc2ncnc(N3CCN(C(=S)Nc4ccccc4)CC3)c12	91.2%
CC(=O)c1cc(C(=O)c2ccc3c(c2)Sc2ccccc2N3)n2ccccc12	41.2%
O=C1c2cccc3cccc(c23)C(=O)N1CCCCCN1CCN(CCCCCOc2ccc(-c3nc4ccc(N5CCOCC5)cc4[nH]3)cc2)CC1	105%

SMILES	growth
O=S(=O)(Nc1ccc(OC(F)F)cc1)c1ccc(-c2cnc(C3CC3)o2)cc1	61.7%
COc1cc2c(cc1O)CC[C@@H]1[C@@H]2CC[C@]2(C)[C@@H](OCCCN(C)C)CC[C@@H]12	0.0282% (active)
COc1ccc2c(c1)CC/C(=C\c1cncc(Br)c1)C2=O	99.2%
CCOC(=O)n1cc(-c2nonc2-c2cn(C)c3ncccc23)c2cc(F)ccc21	67.3%
COc1cc(-c2ccc3c(c2)NC(=O)/C3=C\c2ccc[nH]2)ccc1O	35.6%
CSc1ccc(-c2n[nH]nc2-c2cc3ccccc3s2)cc1	73.2%
O=c1cc(CSc2nnc(-c3ccc(F)cc3)o2)c2ccc3ccccc3c2o1	88.7%
O=[N+]([O-])c1ccc(Nc2nc(NCCN3CCOCC3)ncc2[N+](=O)[O-])cc1	88.2%
O=CNc1ccc2c(c1)Cc1cccc(NC=O)c1-2	80.4%
CC(=O)c1cc2c(N)c(C(=O)Nc3cccc4ccccc34)sc2nc1C	46.4%
CCOC(=O)c1sc(Nc2ccc(Cl)cc2)nc1C	7.71% (active)
COc1ccc(-n2nc(C)c3c(Nc4ccc(NC(=O)Nc5cc(C(F)(F)F)ccc5F)cc4)ncnc32)cc1	24.1%
CSc1nc(Nc2cccc(NC(=O)CCl)c2)c(C#N)c(-c2cccc([N+](=O)[O-])c2)n1	74.1%
Nc1n[nH]c2ccc([C@@H]3Nc4cc5c(cc4[C@H]4C6CCC(C6)[C@@H]34)C(=O)NC5)cc12 (stereo not given in full)	48.9%
CON1C(=O)CC[C@]2(C)[C@H]3CC[C@@H]4C([C@@]5(C)CCC(=O)O5)CC[C@@]4(C)[C@]3(C)CC[C@H]2C1(C)C (stereo not given in full)	93.3%
Cc1cn2c(/C=C3/C(=O)Nc4c3ccc3ccccc43)c(C(F)(F)F)nc2s1	44.4%
COc1cc(/C=C/C(=O)c2cccnc2Nc2ccc(F)cc2)cc(OC)c1OC	69.5%
Cc1cc(C)nc(SC2=C(Nc3cc(Cl)ccc3O)C(=O)N(Cc3ccccc3)C2=O)n1	83.9% [30 µM]
O=C1Nc2cc(-c3ccc(O)cc3)ccc2/C1=C/c1ccc[nH]1	12%
CCOC(=O)C(C)(C#N)C1C=CCCC1 (stereo not given)	96.7%
